Measurements from PubChem BioAssay.
For some assays here: Potency and affinity values are given separately. Activity calls are given as the source filed them. Unless noted, no rule for the calls is given here. Residues, ends and D or L forms follow the SMILES beside them. *: point of attachment. Boc = CC(C)(C)OC(=O)*

Assays:
[1] = antimalarial activity against Dd2 strain (AID 2302;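 active = growth inhibition above 50% at the single 2 µM test dose, taken to imply half-maximal potency below 2 µM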;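 also: 0% = DMSO untreated growth and 100% = chloroquine plus artemisinin killed control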); conditions: P. falciparum Dd2 in RBCs, LDH growth readout, 72 h; at 2 µM; active compounds read high
[2] = human hepatoma cell viability loss – ATP luminescence, cytotoxicity control for P. falciparum antimalarial project, primary screen (AID 2303;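 active = inhibition above 50%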;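 also: 0% = DMSO wells and 100% = digitonin-killed cells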); conditions: HepG2 viability, 24-48 h, at 10 µM, active compounds read high
[3] = target: L-lactate dehydrogenase (Plasmodium falciparum (isolate CDC / Honduras)) (UniProt Q27743); assay: PfLDH activity inhibition – cell lysate, 3D7 strain, counter-screen for P. falciparum growth inhibition project (AID 2304);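 also: 0% = vehicle and 100% = reference inhibitor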; conditions: P. falciparum 3D7 crude extract, LDH APAD/NBT absorbance; at 2 µM; active compounds read high
Chain of L-lactate dehydrogenase (Plasmodium falciparum (isolate CDC / Honduras)) (Q27743 whole entry, looked up): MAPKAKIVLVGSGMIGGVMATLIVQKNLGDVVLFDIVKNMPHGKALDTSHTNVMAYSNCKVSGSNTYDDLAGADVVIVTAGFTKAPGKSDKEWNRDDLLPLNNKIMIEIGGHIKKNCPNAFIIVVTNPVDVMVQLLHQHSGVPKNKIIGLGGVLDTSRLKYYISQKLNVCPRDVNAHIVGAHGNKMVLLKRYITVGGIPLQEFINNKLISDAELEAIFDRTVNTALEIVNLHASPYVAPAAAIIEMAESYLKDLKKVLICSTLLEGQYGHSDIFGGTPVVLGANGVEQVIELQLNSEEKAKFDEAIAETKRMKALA

[4] = inhibition of 3D7 malaria parasite growth – strain 3D7 (AID 2306);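 also: 0% = DMSO wells and 100% = chloroquine plus artemisinin control wells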; conditions: P. falciparum 3D7 erythrocytic growth, LDH absorbance, 72 h; at 2 µM; active compounds read high
[5] = target: Calcium-dependent protein kinase 1 (Plasmodium falciparum (isolate 3D7)) (UniProt P62344); assay: PfCDPK1 kinase inhibitors, biochemical, TCAMS library (AID 1159585; cut-off not given, nearly all actives have IC50 up to about 0.98 µM;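 also: inhibitors leave more ATP so luminescence rises with inhibition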); conditions: recombinant PfCDPK1, Kinase-Glo ATP depletion luminescence
Chain of Calcium-dependent protein kinase 1 (Plasmodium falciparum (isolate 3D7)) (P62344 whole entry, looked up): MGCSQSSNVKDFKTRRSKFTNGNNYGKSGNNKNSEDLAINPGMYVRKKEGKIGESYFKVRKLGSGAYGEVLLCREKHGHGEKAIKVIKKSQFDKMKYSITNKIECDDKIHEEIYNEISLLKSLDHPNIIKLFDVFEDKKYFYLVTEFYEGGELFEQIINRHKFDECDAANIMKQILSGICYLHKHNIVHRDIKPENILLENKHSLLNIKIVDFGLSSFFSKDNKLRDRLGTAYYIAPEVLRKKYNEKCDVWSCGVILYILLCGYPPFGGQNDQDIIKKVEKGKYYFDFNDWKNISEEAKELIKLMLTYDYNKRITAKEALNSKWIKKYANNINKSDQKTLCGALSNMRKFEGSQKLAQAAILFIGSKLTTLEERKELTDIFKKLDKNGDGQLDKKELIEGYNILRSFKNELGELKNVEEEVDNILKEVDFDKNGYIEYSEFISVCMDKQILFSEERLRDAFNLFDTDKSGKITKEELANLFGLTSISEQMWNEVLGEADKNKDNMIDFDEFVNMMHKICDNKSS

[6] = target: Plasmodium falciparum protein kinase 6 (PK6, PF3D7_1337100) (UniProt Q8IDW1); assay: PfPK6 kinase inhibitors, biochemical, TCAMS library (AID 1159586); conditions: recombinant PfPK6, Kinase-Glo ATP depletion luminescence
Chain of Plasmodium falciparum protein kinase 6 (PK6, PF3D7_1337100) (Q8IDW1 1-305): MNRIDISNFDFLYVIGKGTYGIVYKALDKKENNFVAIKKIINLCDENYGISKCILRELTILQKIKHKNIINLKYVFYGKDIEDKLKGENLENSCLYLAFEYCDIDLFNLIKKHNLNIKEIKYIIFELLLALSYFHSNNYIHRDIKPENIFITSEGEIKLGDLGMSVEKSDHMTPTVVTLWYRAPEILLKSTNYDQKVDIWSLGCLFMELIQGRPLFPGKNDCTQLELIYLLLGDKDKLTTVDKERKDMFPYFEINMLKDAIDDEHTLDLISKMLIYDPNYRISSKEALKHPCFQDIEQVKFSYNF

[7] = target: Protein kinase 7 (PK7), Plasmodium falciparum 3D7 (PF3D7_0213400) (UniProt Q7YTF7); assay: inhibition of Plasmodium PK7 catalytic activity – biochemical, TCAMS antimalarial set, Kinase-Glo luminescence (AID 1159587); conditions: recombinant PfPK7, Kinase-Glo ATP depletion luminescence
Chain of Protein kinase 7 (PK7), Plasmodium falciparum 3D7 (PF3D7_0213400) (Q7YTF7 1-343): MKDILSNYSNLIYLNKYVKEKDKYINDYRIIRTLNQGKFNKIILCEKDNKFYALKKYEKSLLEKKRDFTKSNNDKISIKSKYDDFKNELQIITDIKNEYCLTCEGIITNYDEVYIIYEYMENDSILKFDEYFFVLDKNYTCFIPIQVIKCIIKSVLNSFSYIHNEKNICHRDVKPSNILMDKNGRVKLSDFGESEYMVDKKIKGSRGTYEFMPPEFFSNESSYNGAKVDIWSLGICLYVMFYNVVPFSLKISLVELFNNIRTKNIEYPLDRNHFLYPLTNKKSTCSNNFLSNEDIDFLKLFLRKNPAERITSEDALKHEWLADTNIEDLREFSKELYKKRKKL

[8] = target: Calcium-dependent protein kinase 4 (Plasmodium falciparum (isolate 3D7)) (UniProt Q8IBS5); assay: PfCDPK4 kinase inhibitors, biochemical, TCAMS library (AID 1159588; cut-off not given, nearly all actives have IC50 up to about 0.91 µM); conditions: recombinant PfCDPK4, Kinase-Glo ATP depletion luminescence
Chain of Calcium-dependent protein kinase 4 (Plasmodium falciparum (isolate 3D7)) (Q8IBS5 whole entry, looked up): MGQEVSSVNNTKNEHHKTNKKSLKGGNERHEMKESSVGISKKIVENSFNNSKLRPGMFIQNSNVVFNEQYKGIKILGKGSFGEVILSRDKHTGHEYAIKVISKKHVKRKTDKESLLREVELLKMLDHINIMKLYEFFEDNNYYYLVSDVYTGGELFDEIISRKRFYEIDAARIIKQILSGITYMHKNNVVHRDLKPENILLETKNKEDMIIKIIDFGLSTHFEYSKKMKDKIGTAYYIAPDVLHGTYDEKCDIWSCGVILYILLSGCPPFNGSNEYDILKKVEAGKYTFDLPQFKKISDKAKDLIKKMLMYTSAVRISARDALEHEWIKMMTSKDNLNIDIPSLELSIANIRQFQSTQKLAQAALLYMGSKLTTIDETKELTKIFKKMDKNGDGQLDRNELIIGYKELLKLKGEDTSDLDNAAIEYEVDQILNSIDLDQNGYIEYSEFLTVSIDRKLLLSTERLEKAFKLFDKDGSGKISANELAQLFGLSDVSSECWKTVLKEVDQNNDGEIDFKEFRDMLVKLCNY

O=C(NCCc1ccccc1)[C@H](Cc1ccccc1)Nc1ccnc(NCC2CCCCC2)n1
inactive: inhibition [2] 11% | inhibition [3] 2% | outcome [5] | outcome [6] | outcome [7] | outcome [8]
active: growth inhibition [1] 53% | growth inhibition [4] 86%

O=C(Nc1ccc(C(=O)Oc2ccc(-c3ccccc3)cc2)cc1)N[C@@H](Cc1ccc(O)cc1)C(=O)NC1CCN(Cc2ccc(O)cc2)C1 (stereo not given in full)
active: growth inhibition [1] 60% | growth inhibition [4] 94%
inactive: inhibition [2] -7% | inhibition [3] 0% | outcome [5] | outcome [6] | outcome [7] | outcome [8]

N#Cc1ccc(N[C@@H](CC2CCCCC2)C(=O)NCc2cc(F)c(F)cc2F)c2ccccc12
active: growth inhibition [4] 94%
inactive: growth inhibition [1] 39% | inhibition [2] 12% | inhibition [3] -3% | outcome [5] | outcome [6] | outcome [7] | outcome [8]

COc1cccc(CN2CCCN(Cc3cccc(NC(=O)c4ccc(-c5ccccc5)cc4)c3)CC2)c1
inactive: growth inhibition [1] 8% | inhibition [2] 35% | inhibition [3] -1% | outcome [5] | outcome [6] | outcome [7] | outcome [8]
active: growth inhibition [4] 86%

CC1Cc2ccccc2N1S(=O)(=O)c1cccc(C(=O)Nc2nc(-c3ccccn3)cs2)c1 (stereo not given)
active: growth inhibition [1] 77% | growth inhibition [4] 84%
inactive: inhibition [2] 32% | inhibition [3] -2% | outcome [5] | outcome [6] | outcome [7] | outcome [8]

COc1cc(C(=O)Nc2ccc3nc(N4CCN(C)CC4)cc(C)c3c2)cc(OC)c1OC
active: growth inhibition [1] 79% | growth inhibition [4] 102%
inactive: inhibition [2] 18% | inhibition [3] -6% | outcome [5] | outcome [6] | outcome [7] | outcome [8]

CCCOC(=O)C1=C(C)NC2=C(C(=O)CC(c3ccc(OC)c(OC)c3)C2)C1c1cccc(O)c1 (stereo not given)
inactive: inhibition [2] -10% | inhibition [3] -2% | outcome [5] | outcome [6] | outcome [7] | outcome [8]
active: growth inhibition [1] 99% | growth inhibition [4] 100%

N#Cc1ccc2c(c1)CCN(CCC1CCC(NC(=O)/C=C/c3ccc(F)c4ccccc34)CC1)CC2 (stereo not given)
active: growth inhibition [4] 95%
inactive: growth inhibition [1] 19% | inhibition [2] 29% | inhibition [3] -2% | outcome [5] | outcome [6] | outcome [7] | outcome [8]

CN(C)CCOc1ccc(NC(=O)Nc2ccnc3c(Br)cccc23)cc1Cl
inactive: growth inhibition [1] 25% | inhibition [2] 10% | inhibition [3] 0% | outcome [5] | outcome [6] | outcome [7] | outcome [8]
active: growth inhibition [4] 97%

O=S(=O)(NC1CCN(c2ccnc3cc(Cl)ccc23)C1)c1ccc(F)cc1 (stereo not given)
inactive: inhibition [2] 3% | inhibition [3] 3% | outcome [5] | outcome [6] | outcome [7] | outcome [8]
active: growth inhibition [1] 88% | growth inhibition [4] 98%

Cc1[nH]c2c(NCc3ccc(F)cc3)nccc2c1C
inactive: growth inhibition [1] -3% | inhibition [3] -3% | outcome [5] | outcome [6] | outcome [7] | outcome [8]
active: inhibition [2] 63% | growth inhibition [4] 83%

Cc1cccc(C)c1N1CCN(C2CCC(NC(=O)/C=C/c3ccccc3)CC2)CC1 (stereo not given)
active: growth inhibition [4] 83%
inactive: growth inhibition [1] 34% | inhibition [2] 38% | inhibition [3] -2% | outcome [5] | outcome [6] | outcome [7] | outcome [8]

O=C(Nc1cccc(Cl)c1)N[C@H]1CCN(Cc2ccc(OCCCN3CCCCC3)cc2)C1
inactive: growth inhibition [1] -3% | inhibition [2] 15% | inhibition [3] 1% | outcome [5] | outcome [6] | outcome [7] | outcome [8]
active: growth inhibition [4] 99%

CN1CCN(Cc2nc(-c3ccc4c(Nc5ccc(F)c(O)c5)ccnc4c3)cs2)CC1
inactive: inhibition [2] 0% | inhibition [3] 7% | outcome [5] | outcome [6] | outcome [7] | outcome [8]
active: growth inhibition [1] 100% | growth inhibition [4] 100%

CC(=O)N(C)c1cccc(C(=O)Nc2cccc(-c3cccc(-c4nc5ccc(C(F)(F)F)cc5[nH]4)c3)c2)c1
inactive: growth inhibition [1] 41% | inhibition [2] 49% | inhibition [3] -5% | outcome [5] | outcome [6] | outcome [7] | outcome [8]
active: growth inhibition [4] 97%

CCCNC(=O)c1ccc(N2CCC(c3ccccc3C)CC2)nc1
inactive: inhibition [2] 6% | inhibition [3] 2% | outcome [5] | outcome [6] | outcome [7] | outcome [8]
active: growth inhibition [1] 80% | growth inhibition [4] 86%

O=[N+]([O-])c1ccc(NC(=NC2CCCc3ccccc32)Nc2ccccc2Br)c(O)c1 (stereo not given)
inactive: inhibition [2] -4% | inhibition [3] -3% | outcome [5] | outcome [6] | outcome [7] | outcome [8]
active: growth inhibition [1] 89% | growth inhibition [4] 98%

Cc1[nH]c(C)c(-c2ccc(-c3ccc(OC(F)(F)F)cc3)cc2)c(=O)c1Br
active: growth inhibition [1] 97% | growth inhibition [4] 96%
inactive: inhibition [2] 33% | inhibition [3] -3% | outcome [5] | outcome [6] | outcome [7] | outcome [8]

NC1=NC(c2ccccc2)(c2ccccc2)C(=O)N1CCOc1ccccc1
inactive: inhibition [2] 42% | inhibition [3] 0% | outcome [5] | outcome [6] | outcome [7] | outcome [8]
active: growth inhibition [1] 57% | growth inhibition [4] 90%

COC(=O)CC[C@H](NC(=O)[C@H](C)NC(=O)OC(C)(C)C)C(=O)OC (Boc-Ala-Glu(OMe)-OMe)
active: growth inhibition [4] 95%
inactive: growth inhibition [1] 0% | inhibition [2] 12% | inhibition [3] -2% | outcome [5] | outcome [6] | outcome [7] | outcome [8]

COc1ccc2nccc(N3CCC(NCc4ccc5c(n4)NC(=O)CS5)CC3)c2n1
inactive: inhibition [2] 14% | inhibition [3] 6% | outcome [5] | outcome [6] | outcome [7] | outcome [8]
active: growth inhibition [1] 63% | growth inhibition [4] 100%

Cc1cccc(C)c1N1CCN(C2CCC(NC(=O)c3cc4ccccc4[nH]3)CC2)CC1 (stereo not given)
inactive: inhibition [2] 31% | inhibition [3] -7% | outcome [5] | outcome [6] | outcome [7] | outcome [8]
active: growth inhibition [1] 64% | growth inhibition [4] 101%

CN1CCC(N2CCN(Cc3cccc(-c4ccc(-c5nc6ccccc6[nH]5)cc4)c3)CC2)CC1
inactive: inhibition [3] -7% | outcome [5] | outcome [6] | outcome [7] | outcome [8]
active: growth inhibition [1] 99% | inhibition [2] 56% | growth inhibition [4] 100%

O=C(Nc1cccc(F)c1)c1ccc(C(=O)NC2CCN(CC3CCCCC3)CC2)cc1
active: growth inhibition [4] 96%
inactive: growth inhibition [1] 16% | inhibition [2] 22% | inhibition [3] -7% | outcome [5] | outcome [6] | outcome [7] | outcome [8]

CN(C)c1ccc(N=C2N=C(Nc3ccc(N(C)C)cc3)c3ccccc32)cc1
active: growth inhibition [4] 93%
inactive: growth inhibition [1] 20% | inhibition [2] 23% | inhibition [3] -5% | outcome [5] | outcome [6] | outcome [7] | outcome [8]

Cc1cc(NCCc2ccccc2)nc(/N=C(\N)Nc2cccc([N+](=O)[O-])c2)n1
inactive: inhibition [2] 21% | inhibition [3] -2% | outcome [5] | outcome [6] | outcome [7] | outcome [8]
active: growth inhibition [1] 101% | growth inhibition [4] 102%

CC(C)(C)OC(=O)N1CCC(C2CCN(C(=O)OC(C)(C)C)CC2)CC1
inactive: growth inhibition [1] 28% | inhibition [2] -6% | inhibition [3] 1% | outcome [5] | outcome [6] | outcome [7] | outcome [8]
active: growth inhibition [4] 86%

CO/C(=C\C=C\c1cc2cc(Cl)c(Cl)cc2[nH]1)C(=O)NCC(C)(C)CN(C)C
active: growth inhibition [4] 81%
inactive: growth inhibition [1] 27% | inhibition [2] 35% | inhibition [3] 1% | outcome [5] | outcome [6] | outcome [7] | outcome [8]

O=C(Cc1cnc[nH]1)Nc1ccc(-c2ccc(-c3nc4ccccc4[nH]3)s2)cc1
active: growth inhibition [4] 90%
inactive: growth inhibition [1] 34% | inhibition [2] 44% | inhibition [3] 1% | outcome [5] | outcome [6] | outcome [7] | outcome [8]

Cc1cc(NC2CCCC2)nc(Nc2ccccc2C)n1
inactive: growth inhibition [1] 20% | inhibition [2] -2% | inhibition [3] 2% | outcome [5] | outcome [6] | outcome [7] | outcome [8]
active: growth inhibition [4] 88%

CN1CCCC1CCCOC(=O)c1ccc(N)cc1 (stereo not given)
inactive: growth inhibition [1] 2% | inhibition [2] 8% | inhibition [3] -2% | outcome [5] | outcome [6] | outcome [7] | outcome [8]
active: growth inhibition [4] 101%

CCOc1ccc(Cc2c(C)nc3nc(N)nc(N)c3c2C)cc1
inactive: growth inhibition [1] 7% | inhibition [3] 0% | outcome [5] | outcome [6] | outcome [7] | outcome [8]
active: inhibition [2] 63% | growth inhibition [4] 91%

COc1ccc(Nc2nc(NCc3ccc(-n4ccnc4)cc3)cc(-c3ccc(OC)cc3)n2)cc1
inactive: growth inhibition [1] 25% | inhibition [2] 8% | inhibition [3] -2% | outcome [5] | outcome [6] | outcome [7] | outcome [8]
active: growth inhibition [4] 96%

CCOc1ccc2nc(C)cc(NN=Cc3ccccc3F)c2c1
inactive: inhibition [2] 0% | inhibition [3] -3% | outcome [5] | outcome [6] | outcome [7] | outcome [8]
active: growth inhibition [1] 99% | growth inhibition [4] 101%

COc1ccc2c(C)cc(NCCCN(C)C)nc2c1
inactive: growth inhibition [1] 19% | inhibition [2] 10% | inhibition [3] 3% | outcome [5] | outcome [6] | outcome [7] | outcome [8]
active: growth inhibition [4] 95%

COc1c(C2CCN(CCCCNC(=O)c3cccc(-c4ccc(C(F)(F)F)cc4)c3)CC2)ccc2c1CCCC2
active: inhibition [2] 50% | growth inhibition [4] 92%
inactive: growth inhibition [1] 45% | inhibition [3] -4% | outcome [5] | outcome [6] | outcome [7] | outcome [8]

CCN(CC)S(=O)(=O)c1ccc(C=CC(=O)Nc2cc(Cl)ccc2N2CCOCC2)cc1
inactive: inhibition [2] 3% | inhibition [3] 4% | outcome [5] | outcome [6] | outcome [7] | outcome [8]
active: growth inhibition [1] 65% | growth inhibition [4] 90%

CCCCC(=O)Nc1nonc1-c1ccc(OCC)c(OCC)c1
inactive: inhibition [2] 9% | inhibition [3] -1% | outcome [5] | outcome [6] | outcome [7] | outcome [8]
active: growth inhibition [1] 95% | growth inhibition [4] 101%

Fc1ccc(CNc2nc(-c3ccc(F)c(C(F)(F)F)c3)n(-c3cccc(C(F)(F)F)c3)n2)cc1
inactive: inhibition [2] 0% | inhibition [3] -1% | outcome [5] | outcome [6] | outcome [7] | outcome [8]
active: growth inhibition [1] 80% | growth inhibition [4] 95%

Cc1cc(C(=O)NC2CCN(Cc3ccccc3)CC2)ccc1-c1nc2cc(Cl)c(Cl)cc2[nH]1
active: growth inhibition [4] 96%
inactive: growth inhibition [1] 32% | inhibition [2] 7% | inhibition [3] 0% | outcome [5] | outcome [6] | outcome [7] | outcome [8]
